Pf Dd2 growth = qHTS Primary assay for Inhibitors of Plasmodium falciparum Dd2 growth in vitro; P. falciparum Dd2 growth, SYBR Green, 72 h; Potency, µM (doses to about 28.9 µM), for the others: at the highest dose activity, negative = inhibition, actives largely listed as inhibitors; 120,000 tested, 4.3% active; active = well fitted inhibition curve with a large enough effect;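 also: plate controls were DMSO vehicle for no effect and reference drug for full effect; nearly all actives have a fitted effect of over 65% in size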
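Readout: SYBR Green fluorescence, 485 nm excitation, 535 nm emission, after ~16 h lysis at 37C. Before that, Dd2-infected red cells (2.5% hematocrit) grew 72 h with compound, 29 uM top final concentration.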
Starred values were filed as active, the others as inactive; i = inactive; [ ] = another dose, or the depositor's remark. This excerpt belongs to a sample that is enriched for hits. Potency is read from the fitted curve at half-maximal effect.

SMILES	Pf Dd2 growth
CCCCOc1ccc(CNC(=O)Cc2ccc(NC(=O)N3CCSc4ncccc43)cc2)cc1	27%
Cc1ccc(CN(C)C2CCOc3ccccc32)cc1 (stereo not drawn)	i
Cc1nc([C@@H]2CN(S(=O)(=O)c3ccc(C#N)cc3)C[C@H]2C(N)=O)n[nH]1	-10%
Cc1ccccc1S(=O)(=O)N1CCCC(CCC(=O)N2CCc3ccccc3C2)C1 (stereo not drawn)	-27%
COc1ccc2[nH]c3c(c2c1)CCNC31CCN(C(=O)c2cccn2C)CC1	-18%
CCOc1ccc(CN2CCN(c3nc4ccccc4o3)CC2CCO)cc1 (stereo not drawn)	-10%
COc1ccc(-c2nocc2CCC(=O)NCCc2ccc(S(N)(=O)=O)cc2)cc1	-29%
CCCOc1ccc(Cn2c(=O)sc3ccccc32)cc1	0%
CCOC(=O)C1CCN(C(=O)C2CCc3nc(N4CCN(C(C)=O)CC4)sc3C2)CC1 (stereo not drawn)	i
Cc1ccc(NC(=O)Cn2c(-c3ccc(F)cc3)nc(C)c(CCO)c2=O)cc1	-5%
Cc1noc(C)c1-c1cc2cc(C(C)C)oc2c(NC2CCN(C)CC2)n1	10µM*
O=C(N[C@H]1CCN2C(=O)c3cc(-c4ccccc4)ccc3NC(=O)[C@H]12)c1cnccn1	11µM*
CN1Cc2ccccc2-n2ccnc2C12CCN(C(=O)C1(c3ccccc3)CC1)CC2	24%[5.79 µM]
Cc1ccccc1CN1Cc2nc(-c3cnn(C)c3)ccc2OCC1=O	i
CN1CCN(CC2(Cn3ccnc3-c3ccc(C(=O)O)cc3)CC2)CC1	-3%
CS(=O)(=O)Nc1cc(-c2noc([C@@H]3CCCN3Cc3ccccc3F)n2)ccn1	i
COCCNC(=O)Cc1c[nH]c2ncc(-c3ccccc3)cc12	-30%[44.1 µM]
O=C(Cn1nc(C(F)(F)F)c2c1CCCC2)Nc1ccc(F)c(Cl)c1	-11%
CCCc1cc(N2CCC(NCCOC(C)C)CC2)nc(C)n1	-15%
CC(=O)N1CCc2c(sc3c2c(=O)n(-c2cccc(Cl)c2)c(=O)n3Cc2ccc(F)cc2Cl)C1	11µM*
O=C(NC1CCS(=O)(=O)C1)c1cc2c(s1)CN(C1CCCC1)C2 (stereo not drawn)	i
CC1=C[C@@H](CN(C)CCO)[C@H](C(C)C)C[C@H]1Cc1nnc(-c2ccccc2F)o1	13µM*
NC(=O)Cn1c(=O)n(CCCCCC(=O)NCc2ccccc2Cl)c(=O)c2sccc21	22%
CC(C)(C)OC(=O)N1CCC(c2c(C(=O)NCc3cccc(Cl)c3)cnn2-c2ccc(F)cc2)CC1	11µM*
COc1ccccc1CN1Cc2cc(NC(=O)Cc3cccs3)ccc2OC(C)C1=O (stereo not drawn)	i
SMILES	Pf Dd2 growth
Cc1cc(OCCN2CCOCC2)c(C)c2c1CC[C@@H]([C@H](C)C(=O)NCc1cccnc1)C2	i
O=C(Cn1nc2n(c1=O)CCCCC2)Nc1cccc(Br)c1	i
COc1cc2c(cc1OCC1CC1)NC(=O)C21CCN(C(=O)C(C)C)CC1	i
CCc1cc(N2CCN(C(=O)[C@H]3CCC[C@@H](O)C3)CC2)ncn1	-22%
CC1CN(c2ccccc2C#N)C(=O)CN1C(=O)Cc1cn2ccsc2n1 (stereo not drawn)	-8%
CN(CC1CC1)C(=O)c1coc(CN2CCN(c3ccccc3F)CC2)n1	-16%
Cc1nc(-c2cccc(Cl)c2)n(Cc2cc(=O)n3ccccc3n2)c(=O)c1CCO	i
NCC(c1cccs1)N1CCOCC1 (stereo not drawn)	-18%[44.1 µM]
N#Cc1ccccc1S(=O)(=O)N[C@H]1CO[C@H]2[C@@H]1OC[C@H]2OC(=O)Nc1ccc(Oc2ccccc2)cc1	i
Cc1ccc(Cn2c(C3CCN(C(=O)c4ccc(C)s4)CC3)n[nH]c2=O)cc1	11µM*
O=C(NCc1ccccc1)c1ccc(CS(=O)(=O)c2c(Cl)cccc2Cl)o1	i
CCC1=NS(=O)(=O)c2cc(NC(=O)C3CC3)ccc2N1CCOC	-16%
CN(CCN1CCOCC1)C(=O)c1cc(COc2cccc(F)c2)[nH]n1	-20%
CN1CCCC1CCNc1nccc(-c2cnn(-c3ccc(F)cc3)c2)n1 (stereo not drawn)	8.9µM*
O=C(Nc1nnc(S(=O)(=O)N2CCN(c3ccc(F)cc3)CC2)s1)c1ccc(Cl)cc1	12%
COc1cccc(N2C(=O)NC(=NC3CCCC3)C23CCN(Cc2ccc(F)cc2)C3)c1 (stereo not drawn)	13µM*
Cc1cc(CN2CCCC23CCN(c2nc4ccccc4o2)CC3)on1	-16%
CN1CCN(C(=O)c2ccc3c(c2)N(Cc2ccc(C(F)(F)F)cc2)C(=O)c2ccccc2S3)CC1	0.4µM*
Cc1ccc(N2CCn3c2nc2c3c(=O)n(CCCc3ccccc3)c(=O)n2C)cc1C	21%
CC(C)(C)OC(=O)N1CCC(c2c(C(=O)N3CCN(c4ccccn4)CC3)cnn2-c2ccccc2)CC1	-22%
O=C1NCCCc2[nH]c(-c3cc(-c4cccc(F)c4)no3)nc21	-19%

Screens as filed in PubChem BioAssay.
